# Measurements published in the supplement of paper PMC12494721.
# Counter-ions that a name gives are not always drawn.
# How the values were obtained:
# Settings in all cases: incubation time: 27 h, anaerobic, 37 °C;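 for the amine columns active = adjusted P below 0.05 in both replicates with a change the same way and a mean fold change under 0.8 or over 1.25; inactive = the rest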
# [1] = tested on: Clostridium sporogenes DSM 1664; experiment: growth (OD595) fold change vs plate DMSO controls (fold change (ratio)); higher = more growth
# Outline: (§1)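 Shaken 96-well cultures in mGAM, grown anaerobically for 27 h at 37 °C, were read at 595 nm. OD came from blank-subtracted readings, corrected for background with 20 µM compound solutions in water and scaled by a calibration factor of 5. Growth is the fold change versus the plate's median DMSO control. Values average 2 biological replicates, and any fold change above 1.5 is NA.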
# Escherichia coli IAI1 [2] = experiment: as above
# Outline: as §1
# [3] = tested on: Klebsiella aerogenes DSM 30053; experiment: as above
# Outline: as §1
# [4] = tested on: Ruminococcus gnavus DSM 108212; experiment: as above
# Outline: as §1
# [5] = tested on: Klebsiella aerogenes DSM 30053; experiment: fold change of Histamine concentration vs plate DMSO controls (fold change (ratio)); higher = more amine produced, active = hit call of the paper (significant change in both replicates, either direction)
# Outline: (§2)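 Each value is the fold change relative to DMSO-only wells on the same plate. Four gut bacterial strains were grown anaerobically in mGAM at 37 °C for 27 h in 80 µL wells, starting at OD 0.1 before a 1:1 dilution, with compounds at 20 µM final (sweeteners 50 µM). Whole cultures were extracted with cold acetonitrile/methanol containing 0.1% formic acid, centrifuged, and amines were quantified by LC–triple-quadrupole MS (dynamic MRM) against external calibration curves with within-batch drift correction. Values are means of 2 biological replicates.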
# [6] = tested on: Clostridium sporogenes DSM 1664; experiment: fold change of Tryptamine concentration vs plate DMSO controls (fold change (ratio)); higher = more amine produced, active = hit call of the paper (significant change in both replicates, either direction)
# Outline: as §2
# [7] = tested on: Ruminococcus gnavus DSM 108212; experiment: as above
# Outline: as §2
# Escherichia coli IAI1 [8] = experiment: fold change of Putrescine concentration vs plate DMSO controls (fold change (ratio)); higher = more amine produced, active = hit call of the paper (significant change in both replicates, either direction)
# Outline: as §2
# [9] = tested on: Klebsiella aerogenes DSM 30053; experiment: as above
# Outline: as §2
# Escherichia coli IAI1 [10] = experiment: fold change of Cadaverine concentration vs plate DMSO controls (fold change (ratio)); higher = more amine produced, active = hit call of the paper (significant change in both replicates, either direction)
# Outline: as §2
# [11] = tested on: Klebsiella aerogenes DSM 30053; experiment: as above
# Outline: as §2
# [12] = tested on: Ruminococcus gnavus DSM 108212; experiment: fold change of 2-Phenylethylamine concentration vs plate DMSO controls (fold change (ratio)); higher = more amine produced, active = hit call of the paper (significant change in both replicates, either direction)
# Outline: as §2
Structure (SMILES),growth [1],growth (Escherichia coli IAI1 [2]),growth [3],growth [4],fold change of Histamine concentration [5],fold change of Tryptamine concentration [6],fold change of Tryptamine concentration [7],fold change of Putrescine concentration (Escherichia coli IAI1 [8]),fold change of Putrescine concentration [9],fold change of Cadaverine concentration (Escherichia coli IAI1 [10]),fold change of Cadaverine concentration [11],fold change of 2-Phenylethylamine concentration [12]
CO[C@H]1/C=C/O[C@@]2(C)Oc3c(C)c(O)c4c(O)c(c(/C=N/N5CCN(C6CCCC6)CC5)c(O)c4c3C2=O)NC(=O)/C(C)=C\C=C\[C@H](C)[C@H](O)[C@@H](C)[C@@H](O)[C@@H](C)[C@H](OC(C)=O)[C@@H]1C [Rifapentine] (20 µM),0.0116,0.42,0.784,0.198,0.572 (active),0.0208 (active),0.145 (active),0.829 (inactive),0.583 (active),1.92 (active),1.06 (inactive),0.128 (active)
CC(C(=O)O)c1ccc(N2Cc3ccccc3C2=O)cc1 (configuration not stated) [Indoprofen] (20 µM),1.13,0.99,0.973,1.01,1.04 (inactive),1.03 (inactive),1.09 (inactive),0.977 (inactive),0.993 (inactive),0.998 (inactive),0.982 (inactive),1.11 (inactive)
CCOC(=O)OC(C)OC1=C(C(=O)Nc2ccccn2)N(C)S(=O)(=O)c2ccccc21 (configuration not stated) [Ampiroxicam] (20 µM),1.02,0.978,1.03,1.1,0.908 (inactive),0.998 (inactive),0.999 (inactive),0.976 (inactive),0.998 (inactive),0.983 (inactive),1.01 (inactive),0.99 (inactive)
CN(C)CCCN1c2ccccc2Sc2ccccc21 [Promazine hydrochloride] (20 µM),1.02,0.959,0.962,1,1.05 (inactive),1.1 (inactive),0.823 (inactive),0.916 (inactive),0.995 (inactive),1.03 (inactive),0.983 (inactive),0.829 (inactive)
CN1CCN(c2c(F)cc3c(=O)c(C(=O)O)cn4c3c2OCN4C)CC1 [Marbofloxacin] (20 µM),0.0155,0.0185,0.139,1.36,0.107 (active),0.0554 (active),0.992 (inactive),0.616 (active),0.607 (active),0.231 (active),0.932 (inactive),1.04 (inactive)
CCn1cc(C(=O)O)c(=O)c2cc(F)c(N3CCNCC3)cc21 [Norfloxacin] (20 µM),0.0353,0.0339,0.239,0.814,0.0898 (active),0.0308 (active),0.863 (inactive),0.612 (active),0.792 (active),0.161 (active),0.963 (inactive),0.892 (inactive)
O=C(Cn1cnnn1)N[C@@H]1C(=O)N2C(C(=O)O)=C(CSc3nncs3)CS[C@H]12 [Ceftezole] (20 µM),0,0.855,1.05,0.188,0.895 (inactive),0.0131 (active),0.114 (active),0.749 (inactive),0.967 (inactive),1.61 (inactive),1.04 (inactive),0.105 (active)
O=c1cc(-c2ccc(O)c(O)c2)oc2cc(O)cc(O)c12 [Luteolin] (20 µM),0.877,0.977,0.977,1.11,0.969 (inactive),0.776 (inactive),0.985 (inactive),1.07 (inactive),0.991 (inactive),1.03 (inactive),1.02 (inactive),1.08 (inactive)
COc1ccccc1OCCNCC(O)COc1cccc2[nH]c3ccccc3c12 (configuration not stated) [Carvedilol] (20 µM),0.934,0.974,0.98,1.01,0.972 (inactive),1.03 (inactive),0.977 (inactive),0.987 (inactive),0.98 (inactive),1.02 (inactive),0.989 (inactive),0.998 (inactive)
C/C(=C(\CCOC(=O)c1ccccc1)SS/C(CCOC(=O)c1ccccc1)=C(/C)N(C=O)Cc1cnc(C)nc1N)N(C=O)Cc1cnc(C)nc1N [Bisbentiamine] (20 µM),0.925,0.985,0.994,1.01,1 (inactive),0.975 (inactive),0.917 (inactive),0.998 (inactive),0.999 (inactive),1.03 (inactive),0.983 (inactive),0.855 (inactive)
C[C@]12CCC(=O)C=C1CC[C@@H]1[C@@H]2C(=O)C[C@@]2(C)[C@H]1CC[C@]2(O)C(=O)CO [Cortisone] (20 µM),1.15,0.978,1,1.23,0.991 (inactive),0.974 (inactive),1.01 (inactive),1 (inactive),1 (inactive),0.994 (inactive),1.01 (inactive),1.03 (inactive)
